Most compounds without a hit are left out; they make up all but 4.1% or so of the library.
hgDAF-12 ag = H. glycines DAF-12 receptor agonists, primary screen, cell-based, luminescence, HEK293, GAL4 fusion, UAS-luciferase; HEK293 GAL4-hgDAF12 UAS-luciferase reporter, agonist luminescence; normalized to butyrate control; activation, % at 6.8 µM; actives 1.8% (n = 370,000); AID 687014, 2013;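 active means activation above a cutoff set at the mean of all screened compounds plus 3 SD, cut at about 10% in these data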
ssDAF-12 act = S. stercoralis DAF-12 nuclear receptor activators, primary screen, cell-based, luminescence, HEK293, GRIP1 co-expression, lit1-tk-luc. Nuclear hormone receptor DAF-12 (Strongyloides stercoralis). HEK293 ssDAF-12/GRIP1 lit1-tk-luc reporter; % of 3 µM dafachronic acid response. activation, % at 6.8 µM. actives 1% (n = 370,000). AID 652126, 2013;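 active means activation above the mean over all tested compounds plus 3 SD, cut at about 0.9% in these data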
DAX1 inh-1 = DAX1 (NR0B1) inhibitors, primary screen, cell-based, HEK293, Gal4-DAX1, luciferase luminescence | Nuclear receptor subfamily 0 group B member 1 (Homo sapiens), P51843 | HEK293 Gal4-DAX1 luciferase reporter | inhibition, % at 6.75 µM | actives 0.99% (n = 340,000);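 active means inhibition above the mean over all tested compounds plus 3 SD, cut at about 4.2% in these data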;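 further: inhibition shows as a rise in luminescence from relieved DAX1 repression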
Target sequence (P51843 207-470 limits assumed): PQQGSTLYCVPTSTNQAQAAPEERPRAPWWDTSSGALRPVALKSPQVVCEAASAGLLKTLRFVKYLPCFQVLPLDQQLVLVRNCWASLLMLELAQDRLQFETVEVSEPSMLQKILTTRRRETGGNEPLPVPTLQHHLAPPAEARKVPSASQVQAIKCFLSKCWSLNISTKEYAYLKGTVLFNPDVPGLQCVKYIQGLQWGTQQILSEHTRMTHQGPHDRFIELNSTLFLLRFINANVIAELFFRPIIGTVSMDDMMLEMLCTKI
hcDAF12 agonist = H. contortus DAF-12 nuclear receptor activators, primary screen, cell-based, luminescence, HEK293, lit1-tk-luc reporter; HEK293 hcDAF-12 lit1-tk-luc reporter; 0% DMSO, 100% Δ7-dafachronic acid; activation, % at 6.8 µM; actives 1.4% (n = 370,000);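 active means activation above the mean of all tested compounds plus 3 SD, cut at about 5.5% in these data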
DAX1 inh-2 = DAX1 (NR0B1) inhibitors on StAR promoter, primary screen, cell-based, luminescence, SF-1 (NR5A1), full-length DAX-1; HEK293T StAR-luciferase reporter, SF-1/DAX-1 repression relief; inhibition, % at 6.8 µM; actives 1.1% (n = 370,000);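 active means inhibition above the mean over all tested compounds plus 3 SD, cut at about 3.6% in these data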;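 further: higher inhibition means more luminescence from relief of DAX-1 repression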
LXR ag = LXR agonists, Gal4 luciferase reporter, confirmation, counter-screen for hcDAF-12 agonist project, cell-based, luminescence, HEK293, H. contortus campaign; shares compounds with hcDAF12 agonist; HEK293 Gal4-LXR tk-luc reporter, 24 h; normalized: DMSO 0%, positive control 100%; activation, % at 6.8 µM; 3,400 tested, under 10 active;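 active means mean percent activation of the reporter above a cutoff set as the average over tested compounds plus their standard deviation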
hcDAF12 conf = H. contortus DAF-12 receptor agonists, confirmation, cell-based, luminescence, HEK293, lit1-tk-luc, triplicate; shares compounds with hcDAF12 agonist; HEK293 hcDAF-12 lit1-tk-luc reporter; % of Δ7-dafachronic acid response; activation, % at 6.8 µM; actives 61% (n = 3,400); AID 743032, 2013;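 active means mean activation across triplicate tests above the threshold derived from the earlier primary screen, cut at about 5.5% in these data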
Hits are given with their value; – = inactive; · = no result shown.

SMILES	hgDAF-12 ag	ssDAF-12 act	DAX1 inh-1	hcDAF12 agonist	DAX1 inh-2	LXR ag	hcDAF12 conf
CC(=O)c1c(C)nc(-c2ccc(Cl)cc2)nc1N=CN(C)C	–	1.0	–	8.6	–	–	8.6
O=C(NNC(=O)c1cc2ccccc2o1)c1ccc(F)cc1	–	–	–	–	–	·	·
Nc1cccc(-c2nc3ccccc3[nH]2)c1	–	–	–	8.0	–	–	–
CC(=O)c1c(C)[nH]c(C(=O)OCC(=O)Nc2cc(Cl)ccc2[N+](=O)[O-])c1C	–	–	–	7.0	–	–	–
COc1ccc(NC(=O)CCCC(=O)c2ccccc2)cc1OC	–	–	–	–	–	·	·
COc1cccc(C2=NN(S(C)(=O)=O)C(c3cccs3)C2)c1 (stereo unspecified)	–	–	–	–	–	·	·
Cc1ccc([N+](=O)[O-])cc1N/C=C/C(=O)c1ccco1	–	–	–	8.1	–	–	6.1
CCOC(=O)/C=C/C(=O)Nc1ccc(Oc2ccccc2)cc1	–	–	–	–	–	·	·
COc1cc(NS(=O)(=O)c2ccc(NC(=O)COc3ccccc3C)cc2)nc(OC)n1	–	–	–	–	–	·	·
CC(C)NC(=O)OC[C@H]1O[C@H](C#Cc2ccc(C(C)(C)C)cc2)C=C[C@H]1O	–	–	·	–	–	·	·
CCN1C[C@@H]2[C@@H]3C(=O)N(C)C(=O)[C@@H]3[C@](CC)(C1=O)N2C(=O)c1ccccc1	–	–	–	–	–	·	·
CCN(CC)S(=O)(=O)c1cccc(C(=O)Nc2ccc(S(=O)(=O)NC3=NCCCCC3)cc2)c1	–	–	–	–	–	·	·
COC(=O)[C@]12C[C@H](CC(=O)NCCCCc3ccccc3)C(=O)N(Cc3cccc4ccccc34)C1=C[C@H](C(C)(C)C)O[C@@H]2C	–	–	·	–	–	·	·
Cc1cc(N2CCOCC2)n2ncc(-c3ccccc3)c2n1	–	–	–	9.4	–	–	15.8
Cc1cc(-c2ccccc2)n2ncc(-c3ccccc3)c2n1	–	–	–	10.8	3.9	–	20.3
Fc1ccc(OCc2nnc(-c3ccccc3Br)o2)c(Cl)c1	11	–	–	7.1	–	–	–
O=C(O)C(Cc1c[nH]c2ccccc12)N1Cc2ccccc2C1=O (stereo unspecified)	–	3.0	–	6.9	–	–	8.0
CC(=O)c1c(C)nc(-c2ccc(Cl)cc2)nc1N	–	1.6	–	15	–	–	7.3
CCOc1ccc(NC(=O)/C(C#N)=C/c2cn(CC(=O)O)c3ccccc23)cc1	–	–	–	–	–	·	·
O=C(Nc1ccccc1[N+](=O)[O-])NC1CCCCN(Cc2cccc(Cl)c2)C1=O (stereo unspecified)	–	–	·	–	–	·	·
COC(=O)[C@]12C[C@H](CC(=O)N3CCCC3)C(=O)N(Cc3cccc4ccccc34)C1=C[C@H](COCc1ccccc1)O[C@@H]2C	–	–	·	–	–	·	·
COc1ccc(-c2nc(-c3cccc(C)c3)no2)cc1OC	·	·	–	·	·	·	·
CCOc1ccc(-c2nc(CCl)cs2)cc1	12.7	–	–	9.1	–	–	–
O=C1c2ccccc2NC(c2ccc(-c3cccs3)o2)N1O (stereo unspecified)	11.5	1.0	–	7.1	–	–	6.0
O=C(Nc1ccccc1Cl)c1csc(-c2cccnc2)n1	–	2.8	5.0	7.6	–	–	6.7
SMILES	hgDAF-12 ag	ssDAF-12 act	DAX1 inh-1	hcDAF12 agonist	DAX1 inh-2	LXR ag	hcDAF12 conf
Cc1cc(C)cc([C@H]2C[C@]34CN(C(=O)OC(C)(C)C)S(=O)(=O)[C@H]3C[C@H]2O4)c1	–	–	·	–	–	·	·
CC(=O)Nc1ccc(N/C=C(\C=O)c2nc3ccccc3o2)cc1	–	1.0	–	6.7	–	–	6.7
COc1cc(N/C(=C\C(=O)c2ccccc2)c2ccccc2)ccc1Cl	–	–	·	–	–	·	·
CCNC(=O)C1(C)CCCN(Cc2ccc(-c3ccccc3)o2)C1 (stereo unspecified)	–	–	·	–	–	·	·
Cc1ccc(Nc2nnc(SCC3CCCCO3)s2)cc1 (stereo unspecified)	–	–	–	–	–	·	·
NNc1nc(-c2ccccc2)nc2sc3c(c12)CCCC3	–	–	–	7.8	–	–	19
Cc1cccc(NC(=O)Nc2cccc3ccccc23)c1	–	–	–	–	–	·	·
NC(=O)c1c(NC(=O)c2ccccc2F)sc2c1CCCC2	13	–	5.4	9.0	–	–	7.3
O=C(COC(=O)COc1ccccc1)NC1CCCC1	–	–	–	–	–	·	·
CCCN(Cc1cc(=O)[nH]c2ccccc12)C(=O)CC	–	–	–	–	–	·	·
COc1cc(Nc2cc(C)nc3ncnn23)cc(OC)c1	–	–	–	–	–	·	·
Cc1ccc(SCC(=O)NNC(=O)c2ccccc2)c(C)c1	–	–	–	–	–	·	·
CCOC(=O)c1sc(=NC(=O)c2ccc(C)cc2)n(C)c1C	11.2	1.2	–	9.7	–	–	9.7
CCCN(C(=O)CCc1cn(CCC)c2ccccc12)c1ccc(N(C)c2ccccn2)cc1	–	–	·	–	–	·	·
COc1ccccc1-c1nc(SCc2ccccn2)n[nH]1	–	–	4.9	6.9	–	–	9.0
COc1ccc(OC)c(C2CC(=O)N3CN(c4ccccc4F)CSC3=C2C#N)c1 (stereo unspecified)	–	–	–	6.8	–	–	–
COc1ccccc1CNS(=O)(=O)c1ccc2c(c1)CC(=O)N2C	–	–	–	–	–	·	·
NC(=S)NN=C1C=CCCC1	–	–	–	–	–	·	·
N#C/C(=C(/O)c1ccc(F)cc1)c1nc2ccccc2s1	11	–	–	7.2	–	–	–
Cn1c(COc2ccccc2)nnc1SCC(=O)Nc1ccc(S(=O)(=O)Nc2nccs2)cc1	–	–	·	–	–	·	·
Cc1cccc(SCC(=O)Nc2ccc3c(c2)OCCO3)c1	–	–	–	7.1	–	–	5.8
CCOc1ccccc1N1CC(C(=O)Nc2ccc3c(c2)OCCO3)CC1=O (stereo unspecified)	–	–	–	–	–	·	·
Cc1cccc(NC(=O)c2cnc3n(c2=O)CCS3)c1	–	–	–	–	–	·	·
OCCCNc1ncnc2c1cnn2-c1ccc(Cl)cc1	–	–	–	7.4	–	–	–
Cc1cc2ccccc2n1CCNC(=O)c1ccc(S(=O)(=O)N2CCCCC2)cc1	–	–	–	7.5	–	–	–
Cc1ccc(NC(=S)Nc2ccccn2)cc1C	13	1.8	·	8.6	–	–	11

Screens as filed in PubChem BioAssay.
